Active and inactive are the calls of the source. Rule for the calls: active = hit-call score of the fitted dose curve at least 0.9, where 1 is the maximum; inactive = score below 0.9.

A short description of the experiment: ATG_CRE_CIS: Attagene CIS-FACTORIAL HepG2 Assay for human cAMP Responsive Element (CRE) binding protein 3 (AID 2282926). The settings on record: HepG2 CRE cis-reporter, Attagene multiplexed mRNA; actives raise or lower the signal. As to the method:
ATG_CIS is a cell-based, multiplexed-readout assay that uses HepG2, a human liver cell line, with measurements taken at 24 hours after chemical dosing in a 24-well plate.ATG_CRE_CIS is one of 52 assay component(s) measured or calculated from the ATG_CIS assay. It is designed to make measurements of mRNA induction, a form of inducible reporter, as detected with fluorescence intensity signals by Reverse transcription polymerase chain reaction (RT-PCR) and Capillary electrophoresis technology.Data from the assay component ATG_CRE_CIS was analyzed into 1 assay endpoint. This assay endpoint, ATG_CRE_CIS, was analyzed with bidirectional fitting relative to DMSO as the negative control and baseline of activity. Using a type of inducible reporter, measures of mRNA for gain or loss-of-signal activity can be used to understand the reporter gene at the transcription factor-level as they relate to the gene CREB3. Furthermore, this assay endpoint can be referred to as a primary readout, because this assay has produced multiple assay endpoints where this one serves a reporter gene function. To generalize the intended target to other relatable targets, this assay endpoint is annotated to the dna binding intended target family, where the subfamily is basic leucine zipper.
Human liver HepG2 cells are transiently transfected with multiple reporter transcription units (MRTUs) in 6-well plates using FuGene 6 reagent (Roche; 3 ml FuGene/1 mg DNA). The MRTU constructs are regulated by a cis-regulating element (promoter). […] A major difference between the CIS and TRANS system is that in CIS activities of endogenous TFs are measured, whereas the TRANS assay evaluates changes in activities of exogenous, chimeric NR-Gal4 proteins. […] At the end of 24 hour incubation, total RNA was isolated using TriZol reagent (Invitrogen). The isolated RNA is then reverse-transcribed using oligo(dT) primer and Mo-MLV reverse transcriptase (Invitrogen) with DNAse I (Ambion) treatment for 30 min. The one-tenth of the produced cDNA was amplified by PCR using Taq DNA polymerase (Invitrogen) and two reporter sequence-specific primers. The PCR products were fluorescently labeled by primer extension with 6-arboxyfluorescein (6-FAM) 5'-labeled reporter sequence-specific primer (2 min at 95 C, 20 s at 68 C and 10 min at 72 C) and these products were digested with 5U of HpaI (New England Biolabs) for 2h at 37 C. The fragments were purified using Qiaquick PCR columns (Qiagen), analyzed on an ABI 3130xL genetic analyzer (Applied Biosystems) with peak positions identified by using a set of X-rhodamine (ROX)-labeled MapMarker1000 molecular weight standards (BioVentures). The raw capillary electrophoresis data was processed using Attagraph software (Attagene).
In the case of `CC(C)CP(=S)(S)CC(C)C`, the result was inactive.
Turning to `CNC(=O)CSP(=O)(OC)OC`, the outcome was inactive.
For `CCOP(=O)(OCC)SCCSCC`, the result was inactive.
As for `OC(Cc1ccccc1Cl)(Cn1[nH]cnc1=S)C1(Cl)CC1` (stereo not given), the result was inactive.
Same read-out and setting: the value for `CCOP(=S)(OCC)SCS(=O)(=O)C(C)(C)C` was “inactive”; that for `CCCCN(CCCCO)N=O` was “inactive”; that for `C=CCOC(F)(C(F)(F)F)C(F)(F)F` was “inactive”.
`CC(C)N(C(=O)CCl)c1ccccc1`: the molecule was called inactive.
Still for that read-out and setting: under `Oc1cccc(-c2ccccc2)c1` stands “inactive”.
As for `O=C(O)COc1ccc(Cl)cc1`, the outcome was inactive.
Turning to `O=[N+]([O-])c1ccccc1O`, the molecule was called inactive.
Turning to `CC(O)(CS(=O)(=O)c1ccc(F)cc1)C(=O)Nc1ccc(C#N)c(C(F)(F)F)c1` (stereo not given), the result was inactive.
Same read-out and setting: under `CCCSP(=S)(OCC)Oc1ccc(SC)cc1` (stereo not given) stands “inactive”.
What is called AC50 is the midpoint of the concentration-response curve, whichever way the signal moves. With `C=CC(=O)[O][Sn]([CH2]CCC)([CH2]CCC)[CH2]CCC`, the AC50 was 412 nM (active).
As for `BrCc1ccc(Br)cc1`, the call was inactive.
Consider `CC(C)(C#N)N=NC(C)(C)C#N`, for which the molecule was called inactive.
On the same count and under the same terms, the value for `O=C(NC(=O)c1c(F)cccc1F)Nc1ccc(Cl)cc1` was “inactive”; that for `Cc1ccccc1OP(=O)(Oc1ccccc1C)Oc1ccccc1C` was “inactive”.
On the same count and under the same terms, the value for `Cc1cc(Cl)ccc1O` was “inactive”.
Still for that read-out and setting: the value for `COC(=O)c1cc(Oc2ccc(Cl)cc2Cl)ccc1[N+](=O)[O-]` was “inactive”; that for `c1csc(-c2ccc(-c3cccs3)s2)c1` was “inactive”; that for `CC(F)(F)CC(F)(F)F` was “inactive”.
As for `COCCl`, the call was inactive.
Same read-out and setting: under `CC(C)(COCC1CO1)COCC1CO1` (stereo not given) stands “inactive”; under `CC(=O)CN(CC(C)=O)N=O`, “inactive”; under `Nc1nc(=S)[nH][nH]1`, “inactive”.
On the same count and under the same terms, under `c1ccc(-c2cccc(-c3ccccc3)c2)cc1` stands “inactive”; under `OCCN(CCO)CCO`, “inactive”.
The same measure, in the same setting: the value for `CN(C)[C@@H]1C(=O)C(C(N)=O)=C(O)[C@@]2(O)C(=O)C3=C(O)c4c(O)ccc(Cl)c4[C@@](C)(O)[C@H]3C[C@@H]12` was “inactive”.
In the case of `Clc1ccc(C(Cl)(Cl)Cl)cn1`, the result was inactive.
Consider `O=C(NC(=O)c1c(F)cccc1F)Nc1cc(Cl)c(F)c(Cl)c1F`, for which the result was inactive.
Still for that read-out and setting: under `Cc1cccc(C)c1NC(=O)CN1CCCC1=O` stands “inactive”; under `Clc1cc(C(Cl)(Cl)Cl)cnc1Cl`, “inactive”.
On the same count and under the same terms, the value for `CN(CCCC(O)c1cccnc1)N=O` (stereo not given) was “inactive”; that for `O=[N+]([O-])c1ccc(Cl)c([N+](=O)[O-])c1` was “inactive”.
Still for that read-out and setting: under `CN(C)CCN(C)C` stands “inactive”; under `O=c1nc(O)n(Cl)c(=O)n1Cl`, “inactive”; under `Clc1cnc(Oc2ccc(Oc3ncc(Cl)cc3Cl)cc2)c(Cl)c1`, “inactive”.
`CCN(CC)C(=O)C(Cl)=C(C)OP(=O)(OC)OC`: the result was inactive.
As for `C[As+](C)(C)CC(=O)[O-]`, the outcome was inactive.
